The values that follow come from PubChem BioAssay (NCATS).

Experiment [1] has as its target Cellular tumor antigen p53 (Homo sapiens) (UniProt P04637). Put plainly: Primary qHTS for small molecule compounds that upregulate eGFP-tagged delta133p53alpha (in N-terminal) cells. (AID 2060322). Further: nearly all actives have a fitted effect of over 75% in size. Further: potency means the concentration at half of the fitted maximal effect.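 On activation: series mostly up to about 56 µM; 0% = DMSO vehicle and 100% = reference activator.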 As to conditions: NCI-H358 eGFP-delta133p53alpha fluorescence, 24 h; activation: stronger effect = higher value. The method in brief: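 NCI-H358 cells pre-induced 24 h with 10 ng/ml doxycycline to express N-terminal eGFP-delta133p53alpha, then dosed 24 h at 37C without doxycycline; fixed, Hoechst-stained, GFP intensity by laser scanning cytometry, normalized to DMSO (0%) and 57.5 uM 5-azacytidine (100%).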
In general terms: qHTS replaces the single test concentration by a dilution series.

For experiment [2], the target named is Aldehyde dehydrogenase, mitochondrial (Homo sapiens) (UniProt P05091). Put plainly: qHTS for Inhibitors of the Aldehyde Dehydrogenase Family (ALDH2) Primary screen (AID 2061308).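 Further: plate controls were vehicle for no effect and reference inhibitor for full effect; nearly all actives have a fitted effect of over 55% in size.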
Experiment [3] deals with Retinaldehyde dehydrogenase 3 (Homo sapiens) (UniProt P47895). Put plainly: qHTS for Inhibitors of the Aldehyde Dehydrogenase Family (ALDH1A3) Validation screen (AID 2061312). Further: on the % scale 0 is the no-effect control and ±100 the full control effect; nearly all actives have a fitted effect of over 45% in size.
The target is the same in experiment [4]. The experiment can be described thus: qHTS for Inhibitors of the Aldehyde Dehydrogenase Family (ALDH1A3) Primary screen (AID 2061315).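 Further: plate controls were DMSO vehicle for no effect and reference inhibitor for full effect.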
The nature of experiment [5]: BET inhibitor-based combinations targeting novel dependencies in MECOM-rearranged (r) AML: SET-2 cell line (AID 2202231). Further: nearly all actives have a fitted effect of over 35% in size. Further: potency means the concentration at half of the fitted maximal effect.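 On viability: plate controls were DMSO treated cells for no effect and wells without cells for full effect.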 The conditions noted are these: SET-2 AML cells viability, CellTiter-Glo luminescence, 48 h; viability: stronger effect = lower value, concentration not given here. The method in brief: (§1)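 Readout: CellTiter-Glo luminescence. Exposure: 48 h, 11 concentrations, 500 cells/well. Metric: AUC and within-line Z-AUC after DMSO/empty-well normalization.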
For orientation: ATP-based viability assays read luminescence as a measure of living cells.

Experiment [6] can be described thus: BET inhibitor-based combinations targeting novel dependencies in MECOM-rearranged (r) AML: OCI-AML3 cell line (AID 2202232). Further: nearly all actives have a fitted effect of over 35% in size. Further: potency means the concentration at half of the fitted maximal effect. The conditions noted are these: Potency: OCI-AML3 viability. The method in brief:
as §1

Experiment [7] in a line: BET inhibitor-based combinations targeting novel dependencies in MECOM-rearranged (r) AML: MV-4-11 cell line (AID 2202233). Further: nearly all actives have a fitted effect of over 45% in size. Further: potency means the concentration at half of the fitted maximal effect. The method in brief: (§2)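 Seeding density was 500 cells/well, and drug exposure lasted 48 hr under standard culture conditions. Read-out used CellTiter-Glo reagent with a 15 min room-temperature incubation before luminescence measurement; AUC and Z-AUC summarize the normalized responses.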

A short description of experiment [8]: BET inhibitor-based combinations targeting novel dependencies in MECOM-rearranged (r) AML: HNT-34 cell line (AID 2202234). Further: nearly all actives have a fitted effect of over 35% in size. Further: potency means the concentration at half of the fitted maximal effect. The method in brief:
as §2

Experiment [9] is described as follows: BET inhibitor-based combinations targeting novel dependencies in MECOM-rearranged (r) AML: UCSD-AML1 cell line (AID 2202235). Further: nearly all actives have a fitted effect of over 40% in size. Further: potency means the concentration at half of the fitted maximal effect. The method in brief: as §2
The nature of experiment [10]: BET inhibitor-based combinations targeting novel dependencies in MECOM-rearranged (r) AML: AML-191 cell line (AID 2202236; further: nearly all actives have a fitted effect of over 35% in size; further: potency means the concentration at half of the fitted maximal effect). The method in brief: as §1
Experiment [11] in a line: BET inhibitor-based combinations targeting novel dependencies in MECOM-rearranged (r) AML: AML-194 cell line (AID 2202237; further: nearly all actives have a fitted effect of over 40% in size; further: potency means the concentration at half of the fitted maximal effect). The method in brief:
as §1

Values joined by “and” are separate entries in the source; they are usually repeats but may differ in a detail not shown here. Identical values can stand only once. Results filed as inconclusive are left out. A number with no mark means an inactive call. Active and inactive are the calls of the source. The call rests on the fitted dose curve; in most records, active means well fitted curve in the direction sought with a large enough effect; inconclusive means small, poorly fitted or top-dose-only effect, or another doubt; inactive means no such curve, though single readings can be large; an effect the other way counts as inactive or inconclusive.

Sequence of Cellular tumor antigen p53 (Homo sapiens) (P04637 whole entry, looked up): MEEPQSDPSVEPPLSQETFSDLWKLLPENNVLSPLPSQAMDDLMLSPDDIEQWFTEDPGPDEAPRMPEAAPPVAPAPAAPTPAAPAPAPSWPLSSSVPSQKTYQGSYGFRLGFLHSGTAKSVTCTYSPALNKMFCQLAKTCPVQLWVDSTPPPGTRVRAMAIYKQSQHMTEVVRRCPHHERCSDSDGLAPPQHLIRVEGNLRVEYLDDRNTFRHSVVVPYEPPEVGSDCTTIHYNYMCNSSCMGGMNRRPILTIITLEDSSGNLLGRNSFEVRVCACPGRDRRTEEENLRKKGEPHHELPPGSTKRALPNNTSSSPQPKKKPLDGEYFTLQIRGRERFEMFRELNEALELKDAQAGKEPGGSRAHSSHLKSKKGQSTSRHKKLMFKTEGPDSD

As for `Cc1cccc(-c2nn3c(c2-c2ccnc4ccc(C(N)=O)cc24)CCC3)n1`, the activation in [1] is -7.16%. Further, the Potency entry in experiment [2], in experiment [3], in experiment [4], in experiment [6], in experiment [7] and in experiment [8] was “inactive” throughout. The Potency result in [9], in [10] and in experiment [11] was “inactive” throughout. Besides, in experiment [5], the viability (commonly a read-out of living cells in per cent, often relative to untreated cells) was 108%.
`CCCCNc1ncc(-c2ccc(CN3CCOCC3)cn2)c(NC2CCC(O)CC2)n1` (centres undefined): the activation in [1] is -4.77%. In addition, the Potency result in experiment [2], in [3] and in experiment [4] was “inactive” each time. The viability in experiment [5] is 114%. The Potency was 1.15 µM (active) in [6], 0.144 µM (active) in [7] and 8.11 µM (active) in [9].
In the case of `COc1cccc(Nc2c(C(N)=O)cnc3c(C)cc(S(=O)(=O)c4cccc(C(=O)N(C)C)c4)cc23)c1`, in [1], the activation was 11.1% and -9.07%. The Potency result in experiment [2], in experiment [3], in [4] and in experiment [9] was “inactive” each time. Further, the viability in experiment [5] was 120%. In addition, the Potency was 16.6 µM (active) in experiment [6], 3.32 µM (active) in [7] and 5.9 µM (active) in [10].
`CCOc1cc2c(c(F)c1OCC)C(=N)N(CC(=O)c1cc(N3CCOCC3)c(OC)c(C(C)(C)C)c1)C2`: in [1], the activation was -9.71%. Besides, the Potency entry in experiment [2], in experiment [3] and in experiment [4] was “inactive” in each case. In addition, the Potency in [5] was 16.6 µM (active); in experiment [6], 16.6 µM (active); in [7], 8.33 µM (active); in [8], 8.33 µM (active); in experiment [10], 16.6 µM (active); in [11], 10.5 µM (active).
Consider `Nc1ncnc2c1c(-c1cnc3[nH]ccc3c1)nn2C1CCCC1`, for which the Potency in experiment [1] was 26.9 µM (active); in experiment [5], 3.72 µM (active); in [6], 4.17 µM (active); in [7], 1.66 µM (active); in [8], 0.417 µM (active); in experiment [9], 0.372 µM (active). The Potency in experiment [10] is 2.95 µM (active); in experiment [11] it was 1.86 µM (active). Further, the Potency result in experiment [2], in experiment [3] and in [4] was “inactive” each time.
